Compounds with a hit are over-represented: about 9.4% of the library has one in this group of screens.
Rab9 prom act = activators of Rab9 promoter; 320,000 compounds, 2.8% hits; AID 485297; Huh7 Rab9 promoter-luciferase reporter, luminescence, 24 h; Potency, µM (top dose mostly 9.22 µM), usual class: activators; note: nearly all actives have a fitted effect of over 60% in size
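Using Huh7 cells stably transfected with Rab9 promoter–luciferase, compounds were incubated 24 h at 37 °C, 5% CO2; luciferase luminescence was read 10 min after reagent addition.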
ELG1 DNA repair = inhibitors of ELG1-dependent DNA repair in HEK293T cells. HEK293T ELG1-luciferase reporter, luminescence, 16 h; DNA damage induced by 5-fluorouridine. Potency, µM (top dose mostly 46.1 µM), usual class: inhibitors. 330,000 compounds, 2.3% hits. AID 504467; note: nearly all actives have a fitted effect of over 55% in size
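Cells (2,000 per well) received 5-fluorouridine plus test compound or DMSO and were incubated 16 hr at 37 °C, 5% CO2. Luciferase activity was read by luminescence 30 min after ONE-Glo addition; signal suppression marked inhibition of damage-induced ELG1 function.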
FLuc modulator = firefly luciferase modulation, counter-screen for miR-21 project; P08659; Potency, µM (series often up to 57.5 µM), hits mostly inhibitors; 360,000 compounds, 6.9% hits; purified FLuc, Km substrates, luminescence inhibition; note: nearly all actives have a fitted effect of over 55% in size
Target sequence (P08659 whole entry, looked up): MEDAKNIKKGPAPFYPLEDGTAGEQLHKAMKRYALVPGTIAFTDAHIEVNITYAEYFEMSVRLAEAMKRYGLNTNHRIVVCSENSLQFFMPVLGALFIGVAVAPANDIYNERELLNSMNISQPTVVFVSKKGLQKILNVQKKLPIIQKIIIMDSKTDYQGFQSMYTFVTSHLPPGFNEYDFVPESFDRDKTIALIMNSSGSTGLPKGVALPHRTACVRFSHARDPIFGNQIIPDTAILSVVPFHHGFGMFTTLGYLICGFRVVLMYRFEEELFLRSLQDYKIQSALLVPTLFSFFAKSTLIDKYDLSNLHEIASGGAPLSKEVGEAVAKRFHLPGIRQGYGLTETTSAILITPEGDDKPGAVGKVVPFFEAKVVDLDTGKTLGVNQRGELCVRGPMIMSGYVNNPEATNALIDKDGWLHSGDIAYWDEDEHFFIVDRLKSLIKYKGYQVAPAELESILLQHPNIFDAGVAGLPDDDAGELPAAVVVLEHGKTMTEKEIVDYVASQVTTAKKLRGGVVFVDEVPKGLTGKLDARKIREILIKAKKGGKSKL
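Purified P. pyralis luciferase, 10 nM final, with Km-level 10 uM D-luciferin and 10 uM ATP in 50 mM Tris acetate pH 7.5, 10 mM Mg acetate, 0.01% Tween-20, 0.05% BSA; 6-point qHTS titration about 60 µM downward; luminescence read.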
NPC1 prom act = activators of NPC1 promoter | 320,000 compounds, 2.4% hits | Potency, µM (top dose mostly 9.22 µM), most hits filed as activators | Huh7 NPC1 promoter luciferase reporter, 24 h; note: nearly all actives have a fitted effect of over 60% in size
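Huh7 reporter cells (NPC1 promoter driving luciferase) are dosed with compound for 24 h at 37 °C, 5% CO2; luciferase detection reagent is then added and luminescence measured after 10 min at ambient temperature.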
SMN2 splice enh = SMN2 splice variant enhancement; Potency, µM (doses to about 46.1 µM), hits mostly activators; HEK293 SMN2-luciferase splicing reporter, luminescence, 30-36 h; 210,000 compounds, 2.8% hits; note: nearly all actives have a fitted effect of over 55% in size
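HEK293 cells carry an SMN2 minigene-luciferase reporter in which exon 7 inclusion puts luciferase in frame. Cells were seeded at 2000 cells/well, attached for 10-12 hours, then exposed to compounds for 30-36 hours at 37C before ONE-Glo luminescence.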
ELG1 genotox = genotoxicity induction in ELG1-luciferase HEK293T cells; HEK293T ELG1-luciferase reporter, luminescence, 16 h; Potency, µM (titrated, usually from 46 µM), actives largely listed as activators; 330,000 compounds, 1.3% hits; note: nearly all actives have a fitted effect of over 60% in size
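Screening used a luciferase reporter fused to human ELG1 in HEK293T cells. Luminescence was read on a CCD plate imager after 16 hr exposure and 30 min ONE-Glo incubation.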
Hits are given with their value; – = inactive; ? = inconclusive; · = not tested or not shown; [ ] = another dose, or the depositor's remark. Calls come from the whole dose curve; as a rule, active = well fitted curve in the direction sought with a large enough effect; inconclusive = small, poorly fitted or top-dose-only effect, or another doubt; inactive = no such curve, though single readings can be large; an effect the other way counts as inactive or inconclusive.

SMILES | Rab9 prom act | ELG1 DNA repair | FLuc modulator | NPC1 prom act | SMN2 splice enh | ELG1 genotox
CCC(=O)Nc1cccc(-c2cc3ccccc3oc2=O)c1 | ? | ? | 12µM | ? | – | ?
NC(=O)c1ccc(C(F)(F)F)n(Cc2cccc(Cl)c2)c1=O | – | ? | – | – | – | –
Nc1nc(=O)n(C2OC(CO)C(O)C2O)cc1Cl (stereo unspecified) | · | · | · | · | – | ·
O=C1C=C(c2cccc3c2sc2ccccc23)C[C@@H](c2ccc(Cl)cc2)C1 | – | – | – | – | · | –
CC(/C=N/n1c(-c2ccccc2)n[nH]c1=S)=C\c1ccco1 | – | – | – | – | – | –
COc1ccc(NC(=O)c2ccc3c(c2)OCCO3)cc1OC | 2.2µM | ? | 2.7µM | 1.4µM | · | 5.6µM
CC(=O)Nc1ccc2c(c1)nc1n2CCOC1 | – | – | – | – | – | –
Cc1ccc(N2C(=O)CSC23C(=O)N(CC(=O)NCc2ccccc2)c2ccccc23)cc1C (stereo unspecified) | · | · | – | · | · | ·
N#CCCn1cc(/C=N/NC(N)=S)c(-c2ccc(-c3ccccc3)cc2)n1 | – | 26µM | – | – | – | –
CCc1cc2c(cc3c(=O)n(CC(=O)NC(C)C)nc(CC)n32)s1 | · | · | – | · | – | ·
Brc1cc2c(cc1/C=N/Nc1nc(N3CCOCC3)nc(N3CCOCC3)n1)OCO2 | – | ? | – | – | ? | –
COc1ccc(N=Nc2ccc3ccccc3c2)c(O)c1 | 4µM | ? | 0.38µM | 3.2µM | · | 0.92µM
COc1ccc(NC(=S)Nc2cccnc2)c(OC)c1 | – | – | – | – | – | –
O=C(CSc1nnc(-c2cccs2)o1)N1CCOCC1 | – | ? | – | – | – | –
Cc1ccc(OCc2nc(-c3cccs3)no2)c([N+](=O)[O-])c1 | 0.25µM | ? | 0.76µM | 0.4µM | 2.8µM | ?
Cc1nnc(SCC(=O)Nc2cc(-c3cc(C)c(C)cc3C)nn2-c2ccccc2)s1 | – | ? | ? | – | – | –
COc1cccc(COC(=O)c2ccc3c(c2)NC(=O)C(C)S3)c1OC (stereo unspecified) | – | ? | – | – | · | –
CCCN(CCC)CCCNC(=O)Cn1ncn2c(cc3sc(CC)cc32)c1=O | · | · | – | · | – | ·
Nc1ccc(C(=O)OCCc2ccccc2)cc1 | 3.2µM | ? | 0.6µM | 3.5µM | · | ?
Cn1ccnc1SCC(=O)c1cccc(Br)c1 | ? | ? | 15.1µM | – | – | ?
COC(=O)c1c(-c2cccnc2)csc1NC(=O)c1ccc2c(c1)OCO2 | 1.6µM | ? | 1.3µM | 2.5µM | · | 2.9µM
CC(O)CNc1nc2c(c(=O)n(C)c(=O)n2C)n1C/C=C/c1ccccc1 (stereo unspecified) | – | 23.1µM | – | – | – | –
Cc1cccc(Nc2nnc(-c3ccc(N4CCOCC4)c([N+](=O)[O-])c3)c3ccccc23)c1 | – | 8.2µM | – | – | – | –
Cc1cc(C)c(-c2csc(NC(=O)/C=C/c3cccs3)n2)c(C)c1 | – | ? | – | – | – | –
O=C(Nc1nncs1)c1cc2c(s1)CCC2 | 2.82µM | ? | 6.75µM | ? | ? | ?
SMILES | Rab9 prom act | ELG1 DNA repair | FLuc modulator | NPC1 prom act | SMN2 splice enh | ELG1 genotox
Cc1ccc(C(=O)N2CCCN(c3nc4cc5c(cc4cc3C#N)OCO5)CC2)cc1 | – | ? | – | – | · | –
CN(C)S(=O)(=O)c1ccc2c(c1)Cc1cc(S(=O)(=O)N(C)C)ccc1-2 | – | 2.3µM | – | – | · | –
C[C@@]12C[C@H](O)C3[C@H](CCC4=CC(=O)CC[C@]43C)[C@H]1CC[C@@H]2c1csc(N)n1 (stereo partly specified) | · | · | · | · | –[9.22 µM] | ·
O=C(CN1CCN(Cc2ccc(F)cc2)C1=O)NCc1ccccc1 | · | · | – | · | – | ·
COc1ccc2nc(N3CCCC(C(=O)NCCc4ccc(OC)c(OC)c4)C3)sc2c1 (stereo unspecified) | 2.8µM | ? | 8.5µM | 2.8µM | · | –
COc1ccc(NC(C)=O)cc1NC(=O)C1(c2cccs2)CCOCC1 | · | · | – | · | · | ·
Cc1c(NC(=O)c2cn3ccccc3n2)cccc1-n1cnnn1 | – | ? | ? | – | · | –
COc1ccc2[nH]cc(CCNC(=O)c3cnn(-c4ccccc4Cl)c3C3CCN(C(=O)OC(C)(C)C)CC3)c2c1 | · | · | – | · | · | ·

High-throughput results as filed in PubChem.
